The values that follow come from PubChem BioAssay AID602438 (Sanford-Burnham Center for Chemical Genomics, 2012).

Screen size: about 360,000 compounds; about 3,100 (0.86%) were called active.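 How the source made its calls: active means inhibition or corrected inhibition above about 18%, plus a signal ratio from 0.5 to 1.5 (limit read from the data, passing the limit was not always enough); inactive means the rest.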 What follows is part of a selection rich in actives, with near analogues and random picks from the rest.

In this experiment the target is Neuropilin-1 (Homo sapiens) (UniProt O14786). Kind of experiment: modulators of CendR peptide binding to NRP-1, primary screen, biochemical, fluorescence polarization, uHTS (AID 602438). As to conditions: FAM-RPARPAR peptide binding to NRP-1, fluorescence polarization; at 25 µM; active compounds read high. (In fluorescence polarisation assays a small probe gives low polarisation when free and higher when bound to something large.)
Chain of Neuropilin-1 (Homo sapiens) (O14786 whole entry, looked up): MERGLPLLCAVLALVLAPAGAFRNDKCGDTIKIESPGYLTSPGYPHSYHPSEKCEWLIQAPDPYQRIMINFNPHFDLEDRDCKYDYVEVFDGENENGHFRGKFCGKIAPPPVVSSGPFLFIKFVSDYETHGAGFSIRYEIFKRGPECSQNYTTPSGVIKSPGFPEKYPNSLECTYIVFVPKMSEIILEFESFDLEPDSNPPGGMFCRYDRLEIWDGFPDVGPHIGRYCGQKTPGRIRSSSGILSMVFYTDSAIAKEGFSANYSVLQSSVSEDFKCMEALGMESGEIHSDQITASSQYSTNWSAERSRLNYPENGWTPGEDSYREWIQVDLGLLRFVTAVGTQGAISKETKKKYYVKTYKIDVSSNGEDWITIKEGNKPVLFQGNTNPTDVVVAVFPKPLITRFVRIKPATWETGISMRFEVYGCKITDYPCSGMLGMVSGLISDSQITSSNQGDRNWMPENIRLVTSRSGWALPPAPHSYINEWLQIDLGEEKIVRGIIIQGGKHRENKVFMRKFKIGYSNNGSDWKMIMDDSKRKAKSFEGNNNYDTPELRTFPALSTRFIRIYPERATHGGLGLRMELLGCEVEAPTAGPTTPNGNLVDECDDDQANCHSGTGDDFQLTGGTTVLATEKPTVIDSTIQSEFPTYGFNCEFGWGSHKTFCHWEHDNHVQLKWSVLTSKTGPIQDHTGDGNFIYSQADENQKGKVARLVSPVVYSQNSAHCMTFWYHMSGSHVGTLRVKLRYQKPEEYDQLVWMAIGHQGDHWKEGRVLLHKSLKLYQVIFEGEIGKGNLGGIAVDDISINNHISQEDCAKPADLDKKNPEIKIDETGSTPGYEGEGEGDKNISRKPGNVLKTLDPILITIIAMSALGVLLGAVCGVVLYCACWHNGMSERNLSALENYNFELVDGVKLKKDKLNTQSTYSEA
As usually defined, the inhibition is the change of the read-out against control, counted positive when it falls. Turning to `O=C(CSc1nccn1-c1cccc(F)c1)NC1CCCC1`, the inhibition was -2.9% (inactive).

On to `O=C(NCCCCO)C(F)(F)C(F)(F)C(F)(F)C(=O)NCCCCO`, for which the inhibition was 11.3% (inactive).

On to `CCOC(=O)C1(Cc2ccccc2C(F)(F)F)CCN(C(=O)c2cc(C)n(C)n2)CC1`, for which the inhibition was -5.9% (inactive).

As for `CC(NCc1nc2ccccc2n1C)C12CC3CC(CC(C3)C1)C2` (stereo not drawn), the inhibition is -3.5% (inactive).

On to `C[C@@H]1CC[C@]2(O[C@@H](CCO)C[C@H](O)[C@H]2O)O1`, for which the inhibition was -18.9% (inactive).

As for `COc1ccc(-c2ccc3nnc(SCC(=O)Nc4ccc(NC(C)=O)cc4)n3n2)cc1`, the inhibition was -19% (inactive).

As to `CCOC(=O)C1=CCC(c2ccc(F)cc2)N(S(=O)(=O)c2ccc(C)cc2)C1` (stereo not drawn), the inhibition was 19.9% (active).

Consider `CCOC(=O)[C@@H]1[C@H]2COc3cc(OC)ccc3[C@@H]2N2C(=O)N(c3cccc(C)c3)C(=O)[C@@]12C`, for which the inhibition was 4.4% (inactive).

Turning to `CCC(NC(=O)c1cc(COc2ccc(F)c(F)c2)on1)c1ccncc1` (stereo not drawn), the inhibition was 1.4% (inactive).

Regarding `Cc1ccc(C(=O)OCC(=O)NC(=O)Cc2ccccc2)c(O)c1`, the inhibition is 20.4% (active).

For the compound `Cc1cc(C)c(C(=O)CSc2nc(C)cc(=O)[nH]2)c(C)c1`, the inhibition was 26.7% (active).

For `CCN1C(=O)N[C@@H](c2ccccc2)[C@H](C(C)=O)[C@H]1C`, the inhibition is 7.8% (inactive).

For `CC(C)Oc1ccc(C(CC(=O)N2CCOCC2)C(C)C)cc1` (stereo not drawn), the inhibition was 9% (inactive).

For the compound `CCCN(CCC)S(=O)(=O)c1ccc(C(=O)NNC(=O)c2cc(OC)c(OC)c(OC)c2)cc1`, the inhibition is -2.3% (inactive).

As for `Cc1ccccc1Cn1c(C)c(C(=O)NCc2cccc(C(F)(F)F)c2)sc1=O`, the inhibition was -0.6% (inactive).

As for `COc1cccc(-c2cc3nc(NCc4ccccc4OC)n(C)c(=O)c3s2)c1`, the inhibition was 9.9% (inactive).

In the case of `C=CCn1nc(-c2ccccc2)c2c(C)onc2c1=O`, the inhibition is -1.4% (inactive).

As for `COc1cc2c(cc1O)C(SC)=NC(C)(C)C2`, the inhibition is 9% (inactive).

Take `COc1ccc(CN2CCCC(N3CCc4ccccc4C3)C2)c(O)c1` (stereo not drawn): the inhibition is 5% (inactive).

As for `CC(NC(=O)c1cc2cc(Cl)ccc2oc1=N)c1ccccc1` (stereo not drawn), the inhibition is -11% (inactive).

Consider `COc1ccc(S(=O)(=O)c2c[nH]c(=S)[nH]c2=O)cc1Cl`, for which the inhibition was -6% (inactive).

For the compound `COC(=O)C1(C(=O)OC)C[C@H](c2ccccc2)N(Cc2ccccc2OC)[C@@H]1c1ccccc1`, the inhibition was 18.8% (inactive).

As to `COC(=O)CCCC1=CC2=CC(=O)C(C)(OC(=O)c3cccs3)C(=O)C2=CN1c1cccc(C#N)c1` (stereo not drawn), the inhibition is -18.7% (inactive).

On to `CNC(=O)N1c2ccccc2C=Cc2ccccc21`, for which the inhibition was 2.6% (inactive).

As to `Cc1cc(C)nc(NC(=O)/C=C/c2ccc(Cl)cc2)n1`, the inhibition was 6.6% (inactive).

For the compound `COc1ccc(C(=O)COC(=O)COc2ccc(C)c(C)c2)cc1`, the inhibition was 33.9% (active).

For the compound `COc1ccccc1C(=O)COC(=O)CNS(=O)(=O)c1ccc(NC(C)=O)cc1`, the inhibition was 5.5% (inactive).

As to `Cc1ccc(F)c(S(=O)(=O)NC(=O)C2(C)CCN2C(=O)c2ccco2)c1` (stereo not drawn), the inhibition is 24.2% (active).

In the case of `COC(=O)C(Cc1c[nH]c2ccccc12)NC(=O)CCNC(=O)c1ccco1` (stereo not drawn), the inhibition was 22.2% (active).

With `CCOCCn1[nH]c2ccccc2c1=O`, the inhibition is 8.9% (inactive).

Turning to `CC1(C)CN(c2ccc(-c3ccnc4ncnn34)cc2)C1=O`, the inhibition was 9.3% (inactive).

As for `CC(NCc1ccccc1OC1CCCC1)c1ccccc1` (stereo not drawn), the inhibition was -0.1% (inactive).

Consider `CC1CCCCN1CCCNC(=O)Cn1ncc2c([nH]c3ccccc32)c1=O` (stereo not drawn), for which the inhibition is 6.7% (inactive).
